Data published in PubChem BioAssay AID1950 (The Scripps Research Institute Molecular Screening Center, 2009).
In all, about 300,000 compounds went through this assay and about 1,000 (0.33%) were called active. For the sample, actives were picked, then their nearest neighbours and some compounds at random. Unmarked numbers belong to inactive results. No stated cut-off is given here; in the data, active means inhibition above about 28%; inactive means the rest.

System: EBNA-1 (Epstein-Barr virus nuclear antigen 1), Human herpesvirus 4
Assay: blockers of EBV EBNA-1 binding to DNA – biochemical, fluorescence polarization, primary screen (AID 1950)
Conditions: EBNA-1 DNA binding, at 14.8 µM, hits give high values

| SMILES | inhibition |
| --- | --- |
| Cc1ccc(O)c(-c2cc(C(=O)NCc3ccccc3)[nH]n2)c1 | 30.8% (active) |
| Cc1ccc(-c2nc(SCC(=O)Nc3ccccc3OC(F)F)c3c(C)c(C(=O)O)sc3n2)cc1 | 29.7% (active) |
| CCCCNC(=O)CSc1nc2ccc(NC(=O)CSc3nnc(COc4ccccc4C)n3C)cc2s1 | -11.7% |
| CC(Oc1ccc(Br)cc1)C(=O)NCC(c1ccco1)N1CCCCC1 (centres undefined) | -5.29% |
| CC1=NN(C(N)=S)C(=O)C1N=Nc1cc(Cl)ccc1Cl (centres undefined) | -8.59% |
| CCOC(=O)CSc1nnc(NC(=O)C2CC(=O)N(c3ccc(F)cc3)C2)s1 (centres undefined) | 6.41% |
| O=C(NCc1ccccc1)[C@@H]1CSC2c3ccccc3C(=O)N21 (some centres undefined) | -9.14% |
| CCn1c(/C=C/Nc2ccccc2)[n+](CC)c2ccc(C(=O)OCC(F)(F)F)cc21 | -1.72% |
| COC(=O)c1sc(NC(=O)c2ccc(OC)cc2OC)nc1C | 5.25% |
| O=C(Nc1ccc2ccccc2c1)Nc1ccc2snnc2c1 | 103% (active) |
| Nc1ccc(S(=O)(=O)Nc2nccc(/C=C/c3ccc(Br)s3)n2)cc1 | 40.2% (active) |
| O=[N+]([O-])c1cc(S(=O)(=O)Nc2cccc(Cl)c2)ccc1N=Nc1c(O)[nH]c2ccccc12 | -1.48% |
| CC(C)OC(=O)c1ccc(COc2ccc3ccc(=O)oc3c2)o1 | 0.87% |
| O=C(Nc1cccc(NC(=O)c2ccc(Br)cc2)c1)c1ccccc1 | 28.3% (active) |
| COc1ccc(N(C)C(=O)C2CCN(S(=O)(=O)c3cccc4nsnc34)CC2)cc1 | -5.5% |
| CCc1ccc(NC(=O)Nc2ccncc2)cc1 | -0.73% |
| Cc1ccc2c(c1)C(O)(CC(=O)c1cccc(-n3cccc3)c1)C(=O)N2 (centres undefined) | 2.62% |
| COc1ccc(CCNC(=O)C2CCCN2C(=O)Nc2ccccc2)cc1OC (centres undefined) | 2.79% |
| O=C(N/C(=C/c1ccc(Cl)cc1)C(=O)N1CCCCC1)c1ccco1 | 7.31% |
| CCN(CC)S(=O)(=O)c1ccc(NC(=O)CN(c2cccc(F)c2)S(C)(=O)=O)cc1 | -22.3% |

| SMILES | inhibition |
| --- | --- |
| COc1ccc(CCn2c(NN=C3CCCC3)nc3c2c(=O)[nH]c(=O)n3C)cc1 | 1.13% |
| O=C(Nc1ccccc1)OCc1cn(-c2ccc(Cl)cc2)nn1 | 6.14% |
| CC(=O)c1c(C)[nH]c(C(=O)OCC(=O)Nc2sc3c(c2C#N)CCCC3)c1C | 42.2% (active) |
| CCOC(=O)c1ccc(NC(=O)C2CC(=O)Nc3nc4ccccc4n32)cc1 (centres undefined) | 30.4% (active) |
| COC(=O)C1=CN(Cc2ccc(OC)cc2)C=C(C(=O)OC)C1c1ccc(O)c(OC)c1 | 28.7% (active) |
| Cc1cc(OCC(=O)NCC(O)c2ccccc2)c2c(C)c(C)c(=O)oc2c1 (centres undefined) | 3.74% |
| O=C(CCC(=O)OCc1cccc(C(=O)Oc2ccccc2)c1)Nc1cccc2ccccc12 | 0.44% |
| CC(=O)NNC(=O)c1csc(Cc2c(Cl)sc3ccc(Cl)cc23)n1 | -5.11% |
| COc1ccc(-c2cc(=O)oc3cc(OCC(=O)N(C)C4CCS(=O)(=O)C4)ccc23)cc1 (centres undefined) | -3.28% |
| COc1ccc(C(=O)N[C@H](C(=O)NCc2ccccc2)C(C)C)cc1 | 5.98% |
| O=C(CN1CCSCC1)N/N=C/c1ccc(F)cc1 | 10.8% |
| Cc1cccc(N2Cc3ccccc3C2=NC(=O)c2ccc(Cl)nc2)c1 | 17.6% |
| CC(=O)Nc1ccc(S(=O)(=O)Nc2nccc(/C=C/c3ccccc3F)n2)cc1 | 3.71% |
| CCOC(=O)Cc1csc(NC(=O)COc2ccc3c(C)cc(=O)oc3c2)n1 | -2.07% |
| CCN(CC)c1ccc2oc(=O)c(C)nc2c1 | 110% (active) |
| CCC(=O)Nc1ccc(S(=O)(=O)NCC2CCCO2)cc1 (centres undefined) | 4.88% |
| O=C(Nc1ccccc1F)c1ccc(Cn2cc(Br)cn2)cc1 | -6.22% |
| Cc1ccc(S(=O)(=O)N(CC(O)CN2C(=O)NC(C)(C)C2=O)c2cccc([N+](=O)[O-])c2)cc1 (centres undefined) | -8.62% |
| OC(COc1ccc(CN2CCSCC2)cc1)CN1CCCCC1 (centres undefined) | 3.92% |
| N#Cc1nc(N)nc(N(c2ccccc2)c2ccccc2)n1 | 32.2% (active) |

| SMILES | inhibition |
| --- | --- |
| COc1ccc(C(C(=O)NC2CCCC2)N(CCCO)C(=O)Cn2nnc(-c3ccc(C)o3)n2)cc1 (centres undefined) | -26.3% |
| CCc1nonc1NC(=O)c1oc2ccc(Cl)cc2c1C | 7.96% |
| Nc1nnc(SCC(=O)Nc2ccc3nc(SCC(=O)Nc4ccccc4)sc3c2)s1 | 45.6% (active) |
| CCOc1ccc(C(=O)NC(=S)Nc2ccc(NC(=O)C(C)C)cc2)cc1[N+](=O)[O-] | 43.3% (active) |
| Cc1cccc(N=Nc2c(C)[nH]n(-c3ccccc3)c2=O)c1 | -10.4% |
| Cn1c(=O)[nH]c(=O)c2c1[nH]c(=S)n2Cc1ccccc1 | 9.15% |
| COc1ccc2[nH]c3nc(SCC(=O)NC4CC4)nnc3c2c1 | -0.29% |
| O=C(CN1CCCCC1)N1c2ccccc2Sc2ccc(C(F)(F)F)cc21 | -8.22% |
| CCN(CC(=O)Nc1c(F)cccc1F)C(=O)C1CCC1 | -2.05% |
| Cc1[nH]c(C)c(S(=O)(=O)N2CCC(C)CC2)c1C(=O)N1CCCC1 | 14.2% |
| O=C(Nc1ccc(C2CC2(Cl)Cl)cc1)c1cccc([N+](=O)[O-])c1 (centres undefined) | -4.52% |
| C/C(=N\NC(=S)NCc1ccccc1)c1ccc(Cl)cc1 | -0.89% |
| COCCNC(=O)c1onc(CSc2cccc(C)c2)c1C(=O)O | -0.97% |
| N#Cc1ccc(N2Cc3ccccc3/C2=N/C(=O)Nc2ccc(Cl)cc2)cc1 | 73.5% (active) |
| Cc1ccn2c(=O)nc(SCC(=O)NCc3ccc(F)cc3)nc2c1 | -14.5% |
| CC(=O)N1CCCc2cc(S(=O)(=O)N3CCCC(C(=O)N4CCN(c5cccc(Cl)c5)CC4)C3)ccc21 (centres undefined) | -6.48% |
| CCN(CC)Cc1csc2ccc(Br)cc12 | 5.3% |
| CC(C)Nc1nc(N(c2ccccc2)c2ccccc2)nc(-n2ccnc2)n1 | 1.21% |
| O=C(COC(=O)c1ncc(Cl)c(Cl)c1Cl)NCc1cccs1 | 4.36% |
